Bioassay records (PubChem)
CYP2C19 inh: human CYP2C19 inhibition. AID 778. inhibition, % at 5 µM. CYP2C19 Supersomes, luciferin-H EGE luminescence, 30 min. actives 21% (n = 96,000). P33261;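 active = CYP2C19 inhibition above a set limit at 5 µM in the primary screen, cut at about 50% in these data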
CYP2C9 inhib: human CYP2C9 inhibition. CYP2C9 Supersomes, luciferin-H conversion, luminescence. inhibition, % at 5 µM. actives 20% (n = 96,000). AID 777;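 active = blocking of liver enzyme CYP2C9 beyond about 50% at 5 µM, limit read from the data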
CYP2C9 activ: activators of human CYP2C9 | recombinant CYP2C9, luciferin-H conversion, luminescence; active compounds read high; factor 1 = untreated enzyme, 0 = blocked | activation factor at 5 µM | actives 1.4% (n = 96,000);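 active = activation factor of 2 or more for CYP2C9 at a 5 µM dose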
sEH inh: inhibitors of human soluble epoxide hydrolase; P34913; recombinant human sEH enzymatic activity assay; inhibition, % at 2 µM; actives 0.34% (n = 91,000); AID 707; in the data active = inhibition above about 80%
Target sequence (P34913 whole entry, looked up): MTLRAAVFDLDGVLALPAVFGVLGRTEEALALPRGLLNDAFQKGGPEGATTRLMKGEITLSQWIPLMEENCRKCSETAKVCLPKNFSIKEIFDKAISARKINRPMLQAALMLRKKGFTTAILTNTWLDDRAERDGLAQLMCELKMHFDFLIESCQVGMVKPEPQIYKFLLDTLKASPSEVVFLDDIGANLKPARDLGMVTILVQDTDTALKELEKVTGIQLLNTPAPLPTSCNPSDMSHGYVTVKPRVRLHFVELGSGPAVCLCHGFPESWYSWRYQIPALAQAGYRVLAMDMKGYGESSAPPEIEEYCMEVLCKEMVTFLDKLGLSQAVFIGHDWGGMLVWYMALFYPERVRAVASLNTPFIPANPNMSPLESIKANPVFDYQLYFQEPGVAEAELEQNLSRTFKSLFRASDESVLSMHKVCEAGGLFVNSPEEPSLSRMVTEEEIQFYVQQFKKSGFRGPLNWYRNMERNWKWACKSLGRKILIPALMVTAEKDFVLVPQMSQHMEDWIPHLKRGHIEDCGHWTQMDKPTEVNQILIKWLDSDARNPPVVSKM
CYP2C19 act: cytochrome P450 2C19 (human) activation. AID 1025. 96,000 tested, under 10 active. activation factor at 5 µM. recombinant CYP2C19, luciferin-H EGE luminescence; active compounds read high; 0 = fully inhibited enzyme, 1 = untreated enzyme. P33261;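 active = activation factor of at least 2 at 5 µM in the primary screen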
sEH act: activators of human soluble epoxide hydrolase; AID 717; P34913; actives 0.04% (n = 91,000); activation, % at 2 µM; purified human sEH enzymatic activity, activator screen; in the data active = activation above about 37%
Of the large screens only hits and unclear results are named; the others gave an inactive call. Most compounds without a hit are left out; they make up all but 27% or so of the library.

CC1=C(C#N)C(c2ccc3ncccc3c2)C(C#N)=C(C)N1	CYP2C19 inh 83, CYP2C9 inhib 69
CCOC(=O)c1c(NC(=O)CSc2nnc(-c3cccc(C)c3)n2CC)sc(C(C)=O)c1C	CYP2C9 inhib 94
CC(=O)Nc1nc(C)c(-c2csc(Nc3cccc([N+](=O)[O-])c3)n2)s1	CYP2C19 inh 82.7, CYP2C9 inhib 89.4
CCCCOc1ccc(-c2nnn(C(C)C(=O)OCC)n2)cc1 (configuration not stated)	CYP2C9 inhib 68.0
Cc1nc2nc(-c3ccco3)[nH]n2c(=O)c1C	none
O=C(CSc1ccc2ccccc2c1)Nn1cnnc1	CYP2C19 inh 88, CYP2C9 inhib 90
O=C1CC(c2cccs2)c2cc3c(cc2N1)OCO3 (configuration not stated)	CYP2C19 inh 67.1
C=CCNC(=S)N1CCN(c2ncc3c(=O)c(C(=O)O)cn(CC)c3n2)CC1	none
CC(C)NC(=O)c1nc2ccccc2s1	none
CCOc1ccccc1-n1nnnc1SCC(=O)Nc1cc(C)on1	none (no result: sEH inh, sEH act)
Cc1ccc(S(=O)(=O)N2CCCC2C(=O)Oc2ccccc2)cc1 (configuration not stated)	CYP2C19 inh 75.3
CNC(=O)C1CC(=O)N/C(=N/N=C(\C)c2cccs2)S1 (configuration not stated)	none
COc1ccc2c(Cl)c(-c3nnc(SCC(N)=O)n3C)sc2c1	none (no result: sEH inh, sEH act)
Cc1ccccc1-n1c(SCC(=O)N2CCN(c3ccccc3)CC2)nnc1-c1ccncc1	CYP2C19 inh 84, CYP2C9 inhib 76 (no result: sEH inh, sEH act)
COC(=O)c1sccc1OC(C)C(C)=O (configuration not stated)	none
Nc1sc(-c2ccccc2)cc1C(=O)O	CYP2C9 inhib 64.0
O=c1c2c3n(c(=S)nc2[nH]n1-c1ccccc1)CCCCC3	none
O=C(CCCNS(=O)(=O)c1cccc2nsnc12)NCc1ccc(Cl)cc1	none
Cc1cc2oc(=O)c3c(c2cc1OCc1nn[nH]n1)CCCC3	none
CC(C)c1nc(SCC(=O)N2CCCc3ccccc32)c2c(=O)n(C)c(=O)n(C)c2n1	none (no result: sEH inh, sEH act)
Cc1nnsc1C(=O)NC(C)C12CC3CC(CC(C3)C1)C2 (configuration not stated)	CYP2C19 inh 52
COc1ccc(C(O)Cc2nc3ccccc3n2C)cc1OC (configuration not stated)	none (no result: CYP2C19 inh, CYP2C9 inhib, CYP2C9 activ, CYP2C19 act)
Cc1nn(CC(=O)NCc2ccccc2)c(=O)c2ccccc12	CYP2C9 activ 2.7 (no result: sEH inh, sEH act)
Cc1cc(NC(=O)CSc2nccn2-c2ccc(F)cc2)no1	CYP2C19 inh 69
O=C(Nc1ccccc1C(=O)O)c1ccc(Br)o1	none
COc1ccc(-n2nnc3c(SCC(=O)c4ccccc4)ncnc32)cc1	none
Cc1cccc(CSc2nnc(-c3ccccn3)n2N)c1	CYP2C19 inh 60
CC(C)c1[nH]nc2c1C(Cc1ccccc1)C(C#N)=C(N)O2 (configuration not stated)	CYP2C19 inh 95.2, CYP2C9 inhib 57.3
O=C(NCc1ccc(F)cc1)C1CCN(S(=O)(=O)N2CCC3(CC2)OCCO3)CC1	none
O=C(CSc1nc(-c2ccco2)cc(C(F)(F)F)n1)NC1CCCC1	CYP2C19 inh 82, CYP2C9 inhib 94 (no result: sEH inh, sEH act)
COc1ccccc1C(=O)Nc1nc(-c2ccc(S(=O)(=O)N3CCOCC3)cc2)cs1	none
CCOC(=O)CSc1nc2cc(C(=O)NCC3CCCO3)ccc2c(=O)n1Cc1ccco1 (configuration not stated)	CYP2C9 inhib 72
CSCC[C@@H](C(=O)NCc1cccs1)N1Cc2ccccc2C1=O	CYP2C19 inh 59.4
c1ccc(Cn2c(-c3cncs3)nc3ccccc32)cc1	CYP2C19 inh 73, CYP2C9 inhib 94
CCCCOC(=O)C(C)Nc1n[nH]c(=O)[nH]c1=O (configuration not stated)	none
CCCc1cc(=O)[nH]c(SCC(=O)Nc2c(C)cccc2C)n1	none
COc1cc(CN2CCC(C(=O)N3CCCC(C)C3)CC2)cc(Br)c1O (configuration not stated)	none
O=C(OCCCN1CCCC1)C1(c2ccccc2)CCCC1	none
Cc1ccc(OCCCCn2cnc3ccccc32)c(C)c1	none
COc1ccccc1N(C(=O)c1snc(C(N)=O)c1N)C(C(=O)NCCC(C)C)c1ccco1 (configuration not stated)	none
CC(Nc1cc(N2CCN(C(=O)C(C)(C)C)CC2)ccc1[N+](=O)[O-])c1ccccc1 (configuration not stated)	CYP2C19 inh 56, CYP2C9 inhib 50
Cc1ccc(NC2CC(=O)N(CCc3ccccc3)C2=O)cc1 (configuration not stated)	CYP2C19 inh 64
Cc1sc2nc(C3CC3)nc(SCC(=O)N3c4ccccc4CC3C)c2c1C (configuration not stated)	CYP2C19 inh 65, CYP2C9 inhib 99
Cc1cccc(NC(=O)CSc2nc3ccc(NC(=O)CSc4nnnn4-c4ccccc4)cc3s2)c1C	CYP2C9 inhib 68
